Bioassay records as filed in PubChem.
Compounds with a hit are over-represented: about 0.52% of the library has one in this group of screens.
KAT2A inh: qHTS Assay for Inhibitors of GCN5L2 | AID 504327, 2011 | actives 0.21% (n = 390,000) | Potency, µM (titrated, usually from 58.9 µM), inactives show at the top dose activity change, negative = inhibition, usual class: inhibitors | GCN5L2 HAT assay, ThioGlo1 CoA-SH fluorescence; note: % is set by controls: 0 for no effect and ±100 for the full control effect
Target sequence (Q92830 whole entry, looked up): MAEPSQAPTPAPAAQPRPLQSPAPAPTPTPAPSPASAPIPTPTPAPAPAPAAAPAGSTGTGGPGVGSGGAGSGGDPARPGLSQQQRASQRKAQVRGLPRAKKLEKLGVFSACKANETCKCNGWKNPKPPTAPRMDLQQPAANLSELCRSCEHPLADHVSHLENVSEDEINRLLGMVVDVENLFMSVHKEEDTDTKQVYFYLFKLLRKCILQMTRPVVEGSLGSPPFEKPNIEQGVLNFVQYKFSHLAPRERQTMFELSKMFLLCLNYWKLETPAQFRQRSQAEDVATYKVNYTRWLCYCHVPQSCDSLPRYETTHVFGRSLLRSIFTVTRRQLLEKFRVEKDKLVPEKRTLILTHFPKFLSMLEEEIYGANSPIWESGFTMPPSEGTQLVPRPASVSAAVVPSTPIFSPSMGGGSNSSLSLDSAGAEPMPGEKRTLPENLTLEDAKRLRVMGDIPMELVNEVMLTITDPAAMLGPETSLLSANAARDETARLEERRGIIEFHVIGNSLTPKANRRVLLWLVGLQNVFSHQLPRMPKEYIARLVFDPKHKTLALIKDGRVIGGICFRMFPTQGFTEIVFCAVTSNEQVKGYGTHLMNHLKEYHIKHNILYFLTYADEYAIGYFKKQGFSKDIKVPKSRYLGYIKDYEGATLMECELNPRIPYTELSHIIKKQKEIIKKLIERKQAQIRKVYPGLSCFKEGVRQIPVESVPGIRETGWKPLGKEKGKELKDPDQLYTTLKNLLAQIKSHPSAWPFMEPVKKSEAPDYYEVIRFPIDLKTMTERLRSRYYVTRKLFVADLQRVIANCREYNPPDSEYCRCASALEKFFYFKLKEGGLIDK
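GCN5L2 (20nM final) in 50mM HEPES, 0.1mM EDTA pH 7.5, 0.01% Tween-20 was preincubated 15 min at room temperature with compound, then given ThioGlo1 (50uM), H3(1-25) peptide (75uM) and acetyl-CoA (70uM); CoA-thiol fluorescence (Ex340/Em540) was read at 0 and 20 min.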
GLS inhibitor: qHTS for Inhibitors of Glutaminase (GLS); Potency, µM (series often up to 45.5 µM), for inactives: at the top dose activity change, negative = inhibition, hits mostly inhibitors; GLS enzymatic activity, qHTS titration; actives 0.21% (n = 410,000); note: % is set by controls: 0 for no effect and ±100 for the full control effect
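Glutamate formation by hKGA was monitored fluorometrically using coupled glutamate oxidase, HRP and Amplex Red. Substrate was added as 1 mM L-glutamine solution; incubation was 30 min at RT after an initial read.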
PGK inhibitor: qHTS Assay to Find Inhibitors of Phosphoglycerate Kinase; Phosphoglycerate kinase, glycosomal (Trypanosoma brucei brucei), P07378; PGK/GAPDH coupled, Kinase-Glo luminescence, 60 min; Potency, µM (doses to about 57.5 µM), for the others: at the top dose activity change, negative = inhibition, most hits filed as inhibitors; actives 0.043% (n = 380,000); note: % is set by controls: 0 for no effect and ±100 for the full control effect; nearly all actives have a fitted effect of over 60% in size
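Recombinant glycosomal PGK reaction used 1,3-bisphosphoglycerate generated in-well by GAPDH (100nM final) in 100mM TEA pH 7.6, 5mM MgCl2, 0.01% Tween-20. After 60 minutes at room temperature, ATP was read by Kinase-Glo Plus luminescence end-point.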
USP2a inh: qHTS Assay for Inhibitors of Ubiquitin-specific Protease USP2a Using CHOP2 as the Reporter; Ubiquitin carboxyl-terminal hydrolase 2 (Homo sapiens), O75604; USP2 core, Ub-CHOP2 coupled fluorogenic reporter, 485/531; Potency, µM (top dose mostly 38.3 µM), without a hit: top-dose activity change, negative = inhibition, actives largely listed as inhibitors; actives 0.01% (n = 330,000);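 note: plate controls were DMSO wells for no effect and full inhibition by NEM control for full effect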
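Deubiquitinase activity read as fluorescence (485/531 nm) after Ub-CHOP2 cleavage activates the enterokinase reporter on its substrate; USP2 core 10nM, Ub-CHOP2 and substrate 25nM each, 30min compound preincubation then 60min RT; data normalized to NEM, curves fitted.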
Tb PFK inh-1: qHTS Assay to Find Inhibitors of T. brucei phosphofructokinase; ATP-dependent 6-phosphofructokinase (Trypanosoma brucei brucei), O15648; T. brucei PFK, ADP-Glo luminescence; Potency, µM (series often up to 57.5 µM), for inactives: at the top dose activity, negative = inhibition, usual class: inhibitors; actives 0.17% (n = 330,000); AID 485367, 2010;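 note: 0% = uninhibited 1x PFK enzyme wells and -100% = no-enzyme wells; nearly all actives have a fitted effect of over 60% in size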
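Activity is normalized to no-enzyme wells (full inhibition) and 1.25 nM enzyme wells (no inhibition). Reaction: 0.5 mM F6P, 0.1 mM ATP, 45 min RT, ADP-Glo luminescence; concentration-response curves fitted and classed by quality.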
Tb PFK KinaseGlo: Tb PFK orthogonal confirmatory assay using ATP depletion (Kinase-Glo Plus) as an alternative measure of Tb PFK activity: Hit Validation; shares compounds with Tb PFK inh-1; Tb PFK enzyme, ATP depletion, Kinase-Glo Plus luminescence; Potency, µM (series often up to 57.5 µM), for the others: at the top dose inhibition; actives 47% (n = 1,100); AID 504636, 2011; calls by dose curve; note: nearly all actives have a fitted effect of over 60% in size
Tb PFK inh-2: Inhibitors of T. brucei phosphofructokinase: Hit Validation; shares compounds with Tb PFK inh-1; Potency, µM (doses to about 57.5 µM), for inactives: at the highest dose activity change, negative = inhibition, actives largely listed as inhibitors; actives 41% (n = 1,100); purified T. brucei PFK, ADP-Glo luminescence, 45 min;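 note: plate controls were full PFK enzyme control for no effect and no enzyme control for full effect; nearly all actives have a fitted effect of over 60% in size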
Starred values were filed as active, the others as inactive; i = inactive; ? = inconclusive; nt = no result given; [ ] = dose if it differs, or a comment. Unless noted, calls come from the whole dose curve; as a rule, active = well fitted curve in the direction sought with a large enough effect; inconclusive = small, poorly fitted or top-dose-only effect, or another doubt; inactive = no such curve, though single readings can be large; an effect the other way counts as inactive or inconclusive. Potency is the fitted concentration of half-maximal effect.

SMILES	KAT2A inh	GLS inhibitor	PGK inhibitor	USP2a inh	Tb PFK inh-1	Tb PFK KinaseGlo	Tb PFK inh-2
O=C(Nc1ccc(Cl)c(Cl)c1)O/N=C/c1ccncc1	-2%	5%	-2%	5%	8.5µM*	?	?
CN1CCN(c2ccc([N+](=O)[O-])cc2Cl)CC1	-4%	0%	1%	1%	-3%	nt	nt
COc1ccc2c(c1O)-c1cc(O)cc3c1[C@@H](C2)N(C)CC3	-17%	nt	nt	nt	nt	nt	nt
O=C(Nc1ccc(Cl)c(Cl)c1)N1CCSC1c1ccco1 (configuration not stated)	-7%	13%	i	-6%	13µM*	12%	-11%
O=[N+]([O-])c1ccc(Sc2cccc[n+]2[O-])c2nonc12	16µM*	11µM*	?	8%	11µM*	2.7µM*	9.5µM*
CC(=O)Nc1ccc(SCC(=O)c2ccc(Br)s2)cc1	-20%	?	0%	-19%	24µM*	?	-24%
COc1ccc(-c2cn(CCO)nc2-c2ccc(OC)cc2)cc1	0%	?	2%	-3%	2%	nt	nt
O=C(COC(=O)Cc1ccc(Cl)c(Cl)c1)NCc1ccco1	-2%	-25%	-1%	1%	?	13µM*	?
O=C(OCC(=O)N1CCN(c2cccc(Cl)c2)CC1)c1ccco1	-3%	1%	-7%	0%	21µM*	24µM*	?
Nc1ncnc2c1ncn2[C@@H]1O[C@H](COP(=O)(O)OP(=O)(O)OP(=O)(O)O)[C@H]2OC3(O[C@H]21)C([N+](=O)[O-])=CC(=[N+]([O-])[O-])C=C3[N+](=O)[O-] (some centres not stated)	-7%	nt	nt	nt	nt	nt	nt
CC[N+](C)(CC)CCOC(=O)C(O)(c1ccccc1)c1ccccc1	0%	-4%	nt	nt	nt	nt	nt
O=C1C=C(NCc2ccc(Cl)cc2Cl)C2(CCCCC2)O1	-2%	-4%	-6%[11.5 µM]	0%	11µM*	5.4µM*	17µM*
NS(=O)(=O)c1ccc(NC(=O)COc2ccc(Cl)cc2)cc1	1%	-10%	nt	-1%	1.9µM*	1.1µM*	?
S=C(c1ccc(Cl)cc1)N1CCOCC1	3%	-14%	-4%	3%	-15%	nt	nt
CN1CCCC2(CCN(C(=O)c3csnn3)CC2)C1	-15%	nt	nt	nt	nt	nt	nt
NC(=S)c1cn(C2OC(CO)C(O)C2O)c2ncnc(N)c12 (configuration not stated)	-26%	-15%	nt	3%	?	?	-14%
Cc1cc(=O)oc2c3c(cc(OCC(=O)N4CCC[C@H]4C(=O)O)c12)OC(C)(C)CC3	?	0%	i	-1%	2%	nt	nt
O=C(Nc1cccs1)Nc1ccc(Br)cc1F	-4%	?	-3%	5%	?	?	?
CC1C(=O)OC2CCN3CC=C(COC(=O)[C@](C)(O)[C@]1(C)O)C23 (some centres not stated)	1%	nt	nt	nt	nt	nt	nt
CC#C[C@]1(O)CC[C@H]2C3C=C(C)C4=CC(=O)C=C[C@]4(C)[C@H]3[C@@H](O)C[C@@]21C (some centres not stated)	-16%	nt	nt	nt	nt	nt	nt
Cc1ccnc(NS(=O)(=O)c2ccc(NC(=O)Cc3ccc(Cl)cc3)cc2)n1	2%	1%	-6%	0%	27µM*	15µM*	?
Cc1occc(=O)c1OC(=O)Nc1ccc(Cl)c(Cl)c1	-4%	27%	i	1%	30µM*	?	?
O=C(Cc1ccc(F)cc1)Nc1ccc(S(=O)(=O)N2CCCC2)cc1	-2%	-15%	-12%	0%	17µM*	?	?
CC(=O)CSc1nnc(Cc2ccc([N+](=O)[O-])cc2)o1	-4%	1%	-5%	1%	?	?	-25%
OC(c1ccc(Cl)cc1)(c1cncnc1)c1ccccc1Cl (configuration not stated)	27%	nt	nt	nt	nt	nt	nt
SMILES	KAT2A inh	GLS inhibitor	PGK inhibitor	USP2a inh	Tb PFK inh-1	Tb PFK KinaseGlo	Tb PFK inh-2
C[C@H](NC(=O)[C@@H](N)Cc1ccc(O)cc1)C(=O)N[C@@H](Cc1ccccc1)C(=O)NCC(=O)N[C@@H](Cc1ccc(O)cc1)C(=O)N1CCC[C@H]1C(=O)N[C@@H](CO)C(N)=O	7%	nt	nt	nt	nt	nt	nt
CN(CCc1cnn(C)c1)C(=O)C1CCC(=O)N(CC2CCCCC2)C1 (configuration not stated)	?	-3%	-1%	-2%	-1%	nt	nt
CSc1ccc(C(=S)N2CCN(C)CC2)cc1	-2%	18%	0%	0%	?	21µM*	?
Cc1ccc(-c2cc(C(=O)Nc3nccs3)c3ccccc3n2)o1	?	7%	-9%	3%	30µM*	21µM*	?
O=C(Cc1ccc(Br)cc1)Nc1ccc(S(=O)(=O)N2CCCC2)cc1	-26%	nt	nt	-1%	19µM*	11µM*	21µM*
O=C(O)Cc1cccnc1C(=O)O	-3%	nt	nt	nt	nt	nt	nt
Cc1ccc(-c2csc(Nc3ccc(S(N)(=O)=O)cc3)n2)o1	-19%	?	-18%	2%	11µM*	?	?
C[C@]12CCC3C(CCC4=C(Cl)C(=O)CC[C@@]43C)C1CCC2O (some centres not stated)	-1%	3%	nt	nt	nt	nt	nt
CC(c1cccs1)N(Cc1ccco1)C(=O)Nc1ccc(Cl)c(Cl)c1 (configuration not stated)	-7%[0.501 µM]	-6%	6%	-1%	?	10%	-2%
O=[N+]([O-])c1ccc(N2CCN(C(=S)c3cccc([N+](=O)[O-])c3)CC2)cc1	-12%	?	2%	2%	19µM*	9.5µM*	24µM*
CCOC(=O)C1=C(N)OC2=C(C(=O)CC(C)(C)C2)C1c1cc(CSc2nnnn2C)cs1 (configuration not stated)	-9%	1%	9%	-19%	?	-1%	1%
O=[N+]([O-])c1ccc(N/N=C/c2ccc(O)c(O)c2O)c(S(=O)(=O)N2CCOCC2)c1	-12%	?	-1%	-23%	?	?	?
